This is an account of results in PubChem BioAssay AID588675 (Johns Hopkins Ion Channel Center, 2011).

The whole screen tested about 310,000 compounds, of which about 1,900 (0.61%) were called active.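 How the source made its calls: active means plate-corrected calcium response at least 3 library SD above typical, normal starting fluorescence, not activating the receptor alone; inactive means the rest.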 Only a selection was taken, and actives are over-represented in it overall.

Chain of Mas-related G-protein coupled receptor member X1 (Homo sapiens) (Q96LB2 whole entry, looked up): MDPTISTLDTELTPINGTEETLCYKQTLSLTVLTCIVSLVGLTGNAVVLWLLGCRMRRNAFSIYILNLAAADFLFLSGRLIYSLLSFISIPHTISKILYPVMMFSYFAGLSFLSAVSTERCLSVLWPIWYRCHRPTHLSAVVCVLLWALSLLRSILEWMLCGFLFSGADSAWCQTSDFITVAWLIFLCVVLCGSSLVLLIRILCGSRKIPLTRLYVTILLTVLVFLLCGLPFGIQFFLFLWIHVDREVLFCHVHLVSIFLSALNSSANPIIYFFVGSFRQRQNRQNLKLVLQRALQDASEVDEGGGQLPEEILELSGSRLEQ

This assay has as its target Mas-related G-protein coupled receptor member X1 (Homo sapiens) (UniProt Q96LB2). The assay is described as follows: allosteric enhancers of human MrgX1 signaling – HEK293 cells, Fluo-4 calcium flux, primary screen (AID 588675).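 Further: compound read alongside a low EC10 to EC30 dose of BAM8-22 agonist.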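 On B-score: peak minus trough fluorescence over baseline measured at the second addition.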 The conditions noted are these: MrgX1-HEK293, Fluo-4 calcium flux, FDSS, at 10 µM; hits give high values.
Regarding `Cc1ccc(/C=C/C(=O)O)cc1S(=O)(=O)N1CCC(Cc2ccccc2)CC1`, the B-score result was “inactive”.

For `O=C(Nc1ccccc1N1CCN(c2ccccc2)CC1)c1cccc(F)c1`, the B-score result is “inactive”.

`CCn1nccc1C(=O)Nc1ccc(S(=O)(=O)NC23CC4CC(CC(C4)C2)C3)cc1`: the B-score entry was “inactive”.

As to `CCC1=C(OC(=O)N(CC)CC)N2C(=O)OC(=NCC3CC3)[C@]2(C)[C@H]2C1=CC[C@H]1C(=O)N(CC(=O)OC)C(=O)[C@H]12`, the B-score result is “inactive”.

Take `O=C(NC(=S)NC1CCCCC1)c1ccc(Cl)cc1`: the B-score entry was “inactive”.

Turning to `Cc1occc(=O)c1OCc1ccc(F)cc1`, the B-score result is “inactive”.

Regarding `CCOc1ccc2nc(/N=C/c3nc(-c4ccccc4)oc3O)sc2c1`, the B-score is 18.1 (active).

In the case of `Cc1cc(Nc2ccc(Br)cc2)nc2ccccc12`, the B-score entry is “inactive”.

Regarding `Cn1c(=O)[nH]c(=O)c2c1nc(CN1CCN(c3ccccc3F)CC1)n2CCc1ccccc1`, the B-score entry is “inactive”.

`CC1(C)CC(=O)CC2(C1)NCC(c1ccccc1Cl)c1c2[nH]c2ccccc12` (centres undefined): the B-score is 13.7 (active).

Regarding `CC[C@@H](C)[C@@H](C(=O)N1CCN(C(=O)OC(C)(C)C)CC1)n1cc(CCC(=O)O)nn1`, the B-score result is “inactive”.

`Clc1ncn(CCOc2ccccc2)c1Cl`: the B-score entry was “inactive”.

Turning to `O=C1CCC([N+](=O)[O-])C(c2ccccc2Br)N1` (centres undefined), the B-score was 8.17 (active).

As for `Cc1oc(-c2ccccc2F)nc1CS(=O)CC(=O)NCCN1CCCCC1C` (centres undefined), the B-score result was “inactive”.

Regarding `O=C(Cc1ccccc1)N1N=C(c2ccncc2)CC1(O)C(F)(F)F` (centres undefined), the B-score entry was “inactive”.

For the molecule `CCOC(=O)N1CCN(C(=O)CSc2nc(C)nc3c2c(=O)n(C)c(=O)n3C)CC1`, the B-score result is “inactive”.

Consider `Cc1ccc2nc(Nc3ccccc3O)nc(-c3ccccc3)c2c1`, for which the B-score result is “inactive”.

On to `O=C(Nc1ccccc1N1CCOCC1)c1csc2c1CCCC2`, for which the B-score is 12 (active).

In the case of `CN1CCN(C(=O)c2ccccc2NC(=O)COc2ccccc2Cl)CC1`, the B-score result is “inactive”.

Consider `O=C(c1cccc(S(=O)(=O)Nc2ccccc2Cl)c1)N1CCN(C(=O)c2ccco2)CC1`, for which the B-score was 10.7 (active).

In the case of `Cc1csc(=NC(=O)c2ccccc2)n1CCO`, the B-score entry is “inactive”.

With `COc1ccc(Nc2ncnc3ccc(Br)cc23)c(OC)c1`, the B-score entry was “inactive”.

In the case of `Cn1c(S(=O)(=O)O)nc2ccccc21`, the B-score result is “inactive”.

Take `O=C(N/N=C/C=C/c1ccccc1)C1CC1(c1ccccc1)c1ccccc1` (centres undefined): the B-score was 14.2 (active).

On to `CCCC1CCC(=NNC(=S)NCCc2ccccc2)CC1` (centres undefined), for which the B-score entry is “inactive”.

As for `CC(C)CC(=O)N/C(N)=N/c1nc2ccccc2s1`, the B-score was 12.9 (active).

Regarding `COC(=O)c1c(NC(=O)CSc2nncs2)sc2c1CCCCC2`, the B-score result was “inactive”.

`CCC(C)NC(=O)c1ccc(N2CCC3(CC2)OCCO3)c([N+](=O)[O-])c1` (centres undefined): the B-score result is “inactive”.

`Cc1c(CC(=O)NCCCCCC(=O)O)c(=O)oc2cc3occ(-c4ccccc4)c3cc12`: the B-score result is “inactive”.
